# Results published in PubChem BioAssay (NCI).
# This is part of a sample that, as a whole, favours compounds with a hit. Of some 83,000 tested, about 20% had one in any assay.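 Cell lines were cultured in 96-well plates, exposed to a single compound concentration, and assessed for percent growth 48 hours later.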 A number with no mark means an inactive call. Rule for the calls: active = growth percent below 10; inactive = the rest.
# System: IGROV1 ovarian
# Test: NCI-60 one-dose screen, 48 h (100 = growth as untreated, 0 = no growth, -100 = all killed)
# Details: 10 µM unless noted
row,Compound,growth [%]
1,COC(=O)c1cccc2c1N(C)c1c(cccc1C(=O)OC)CC2,108
2,COc1ccc(/C=C2\N=C(c3ccccc3)N(C(=O)c3ccccc3O)NC2=O)cc1,98.2
3,c1cc2[nH]ncc2cc1-c1nc2ccc3[nH]ncc3c2c2c1CCC2,22.6
4,O=C(Oc1ccccc1[N+](=O)[O-])C1CCCN1C(=O)OCc1ccccc1 (centres undefined),109
5,O=C(Nc1ccncc1)C(=O)c1cn(S(=O)(=O)c2ccc(Cl)cc2)c2ccccc12,39.7
6,O=C(Nc1cccc(-n2cc(-c3ccncc3)c(-c3ccc(Cl)c(O)c3)n2)c1)Nc1ccc(Cl)c(Cl)c1,28.7
7,O=C(Nc1ccncc1)C(=O)c1cn(S(=O)(=O)c2ccccc2F)c2ccccc12,52
8,O=C(c1ccccc1)C1OC1c1ccc([N+](=O)[O-])cc1 (centres undefined),53.4
9,Cc1ccc(Cc2c(C=O)nc(N)[nH]c2=O)c2ccccc12,106
10,CCN(CC)CCOC(=O)C(c1ccccc1)(c1ccccc1)C(C)C,78.2
11,COc1ccc(C(=O)N2NC(=O)/C(=C/c3cn(-c4ccccc4)nc3-c3ccccc3)N=C2c2ccccc2)cc1,98.6
12,CC(C)(C)OC(=O)NC(CSCc1ccccc1)C(=O)ON1C(=O)CCC1=O (centres undefined),114
13,COc1ccc(C2=C(c3cc(OC)c(OC)c(OC)c3)C(=O)CC2)cc1,27.9
14,COc1ccc(C(=O)N2NC(=O)/C(=C/c3ccccc3F)N=C2c2ccccc2)cc1,107
